Where “and” joins values, the source holds several entries; their conditions need not be identical. Equal values may be shown once. Among all 4,400 compounds or so, about 390 (8.9%) showed an effect of 50% or more. The entries come from a sample that favours strong results as a whole.
system: Trypanosoma brucei; experiment: DNDI: Inhibition of Human African Trypanosomiasis, SBRI 427, in vitro at 2 ug.mL-1; type: functional

SMILES	% inhibition
CCC(C)(C)N/C(=N\O)c1ccc(C)nc1Oc1cccc(C)c1	19%
Cc1ccc(-c2nc(CNCc3ccc(C)o3)co2)cc1	-7%
CC(C)CN/C(=N\O)c1ccnc(Oc2ccc(Cl)cc2)c1	25%
Cc1ccc(/C(=N/O)NCC(C)(C)C)c(Oc2cccc(F)c2)n1	99%
C=CCc1ccc(Oc2nc(C)ccc2/C(=N/O)N2CCC(C(=O)OC)CC2)c(OC)c1	27%
COc1ccc(-c2nc(CN(C)c3ccc(OC)cc3)co2)cc1	6%
CCC(C)(C)N/C(=N\O)c1ccc(Oc2cccc(C)c2)nc1	67%
Cc1ccc(/C(=N/O)NC2CCc3ccccc32)c(Oc2cc(Cl)ccc2Cl)n1 (configuration not stated)	-38%
COc1ccc(-c2nc(CNC3CCN(Cc4ccccc4)C3)co2)cc1 (configuration not stated)	12%
COc1ccc(Oc2ncccc2/C(=N/O)NCc2ccc(C)o2)cc1	5%
Cc1ccc(Oc2ncccc2/C(=N/O)N2CCCC2)c2c1CCC2	-1%
CCC(CC)N/C(=N\O)c1ccc(Oc2ccc(Cl)cc2)nc1	96%
COc1ccc(Oc2ncccc2/C(=N/O)NCc2ccccc2OC)cc1	94%
CCc1ccc(Oc2ncccc2/C(=N/O)NCc2ccccc2)cc1	99%
O/N=C(/c1cccnc1Oc1ccc(F)cc1)N1Cc2ccccc2C1	4%
CCOc1ccc(-c2nc(CN(C)c3ccccc3)co2)cc1	-8%
Clc1ccc(-c2nc(CNCCCn3ccnc3)co2)c(Cl)c1	86%
COc1ccc(Oc2nc(C)ccc2/C(=N/O)N2CCCCC2)cc1	28%
Cc1ccc(-c2nc(CN(Cc3ccccn3)Cc3ccccn3)co2)cc1	83%
Brc1ccc(-c2nc(CNCCCn3ccnc3)co2)cc1	56%
CCN(Cc1coc(-c2cccc3ccccc23)n1)C(C)C	-1%
CN(Cc1ccco1)/C(=N\O)c1cccnc1Oc1ccc(Cl)cc1	4%

SMILES	% inhibition
FC(F)(F)c1cccc(CNCc2coc(-c3ccc(Cl)cc3Cl)n2)c1	-2%
CCC(C)(C)N/C(=N\O)c1cccnc1OCC(C)(C)C	11%
O/N=C(/c1ccc(Oc2ccc3ccccc3c2)nc1)N1CCC2CCCCC2C1 (configuration not stated)	28%
CCC(C)(C)N/C(=N\O)c1cccnc1Oc1ccc2ccccc2c1	99%
COc1cccc(-c2nc(CN3CCCCCCC3)co2)c1	31%
Fc1cccc(-c2nc(CNCc3cccc4ccccc34)co2)c1	17%
Brc1ccccc1-c1nc(CNC2CCN(Cc3ccccc3)C2)co1 (configuration not stated)	-6%
CC1CC(C)CN(/C(=N\O)c2ccc(Oc3cc(Cl)ccc3Cl)nc2)C1 (configuration not stated)	10%
CC1CN(Cc2coc(-c3ccc(C(F)(F)F)cc3)n2)CC(C)O1 (configuration not stated)	12%
COc1cc(-c2nc(CNC[C@@H]3CC[C@H]4C[C@@H]3C4(C)C)co2)cc(OC)c1OC	11%
O/N=C(\NCC1CCCO1)c1cccnc1OCC1CCCCC1 (configuration not stated)	5%
COc1ccc(-c2nc(CNCCCn3ccnc3)co2)cc1	6%
Cc1ccc(CN/C(=N\O)c2ccc(Oc3cc(Cl)ccc3Cl)nc2)o1	9%
Cc1ccc(Oc2ccc(/C(=N/O)NCc3c(F)cccc3F)cn2)c(C)c1	16%
CCCN(CC)Cc1coc(-c2cccc(OCC)c2)n1	20%
Cc1cccc(Oc2ccc(/C(=N/O)NC3CCC(C)CC3)cn2)c1 (configuration not stated)	59%
COc1ccc(CNCc2coc(-c3ccccc3C)n2)c(OC)c1	5%
O/N=C(\NCc1cccs1)c1cccnc1OCc1ccccc1	10%
Cc1ccc(/C(=N/O)NCc2c(F)cccc2F)c(Oc2cc(Cl)ccc2Cl)n1	35%
COc1ccc(CN/C(=N\O)c2cccnc2Oc2c(F)cccc2F)cc1	-7%
O/N=C(\NCc1c(F)cccc1F)c1cccnc1Oc1c(F)cccc1F	95%
CCc1ccc(Oc2ncccc2/C(=N/O)N2CC(C)CC(C)C2)cc1 (configuration not stated)	15%

SMILES	% inhibition
Cc1ccc(Oc2nc(C)ccc2/C(=N/O)NCC(C)C)c(C)c1	20%
CN(Cc1coc(-c2cccc3ccccc23)n1)C1CCCCC1	82%
CN(C)CCN(Cc1ccccc1)Cc1coc(-c2cccc(F)c2)n1	-25%
CC(C)N/C(=N\O)c1cccnc1Oc1ccc2ccccc2c1	21%
COc1ccc(-c2nc(CNCc3c(OC)cccc3OC)co2)cc1	17%
Cc1ccc(/C(=N/O)NCc2cccnc2)c(Oc2c(F)c(F)cc(F)c2F)n1	35%
COc1ccc(CN/C(=N\O)c2cccnc2Oc2ccc(C)c3c2CCC3)cc1	9%
Cc1ccc(CCNCc2coc(-c3cccc(F)c3)n2)cc1	-9%
O/N=C(\NC1CCC1)c1ccnc(Oc2cc(Cl)ccc2Cl)c1	95%
O/N=C(\NCC1CCCO1)c1ccc(Oc2ccc(-n3ccnc3)cc2)nc1 (configuration not stated)	32%
Cc1cc(NCc2coc(-c3ccc(Cl)cc3Cl)n2)n(-c2ccccc2)n1	-4%
COc1ccc(Oc2ncccc2/C(=N/O)Nc2ccc(C(C)C)cc2)cc1	-14%
Clc1ccc(-c2nc(CN3CCN(c4ncccn4)CC3)co2)c(Cl)c1	58%
Cc1ccc(-c2nc(CN3CCN(C(=O)C4CCCO4)CC3)co2)cc1 (configuration not stated)	21%
COc1ccc(CN/C(=N\O)c2cccnc2Oc2ccc(SC)c(C)c2)cc1	4%
CC1CCCN1/C(=N\O)c1ccnc(Oc2ccc(Cl)cc2)c1 (configuration not stated)	-11%
COCCN/C(=N\O)c1cccnc1Oc1cccc(C(F)(F)F)c1	1%
COc1cc(C)ccc1Oc1nc(C)ccc1/C(=N/O)NCc1c(F)cccc1F	95%
CSc1ccc(Oc2cc(/C(=N/O)NC3CCC(C)CC3)ccn2)cc1 (configuration not stated)	9%
CCCCNCc1coc(-c2ccccc2)n1	20%
CN(/C(=N\O)c1cccnc1OCc1ccccc1F)c1ccccc1	98%
Cc1ccc(/C(=N/O)N(C)Cc2ccco2)c(Oc2cccc(C(C)C)c2)n1	67%

SMILES	% inhibition
O/N=C(/c1cccnc1Oc1ccccc1Cl)N1CCN(c2ccc(F)cc2)CC1	3%
CCCCN(C)Cc1coc(-c2cccs2)n1	15%
CCOc1ccccc1-c1nc(Cn2ncc3c2CCCC3)co1	12%
C=CCc1ccc(Oc2cc(/C(=N/O)NCc3cccnc3)ccn2)c(OC)c1	3%
CCC(NCc1coc(-c2ccc(Cl)cc2Cl)n1)c1ccccc1 (configuration not stated)	5% and 14%
COCC(C)N/C(=N\O)c1ccnc(Oc2ccc(F)c(Cl)c2)c1 (configuration not stated)	99%
CCOc1ccc(-c2nc(CN(C)CCc3ccc(OC)c(OC)c3)co2)cc1	-3%
Fc1ccc(-c2nc(CN3CCC(N4CCCCC4)CC3)co2)cc1	4%
O/N=C(\NCC1CCCO1)c1ccc(Oc2ccc(Cl)cc2)nc1 (configuration not stated)	47%
Cc1ccc(/C(=N/O)NCCN2CCOCC2)c(Oc2cccc3ccccc23)n1	-6%
C=CCN1CCN(/C(=N\O)c2ccc(C)nc2Oc2ccc(C)cc2)CC1	30%
Cc1cccc(Oc2ncccc2/C(=N/O)NCc2cccs2)c1C	3%
C=CCN1CCN(/C(=N\O)c2ccc(C)nc2Oc2ccc(C)cc2C)CC1	14%
CCOc1ccc(-c2nc(CNCCCN(C)c3ccccc3)co2)cc1	42%
Cc1cccc(N2CCN(Cc3coc(-c4ccc(O)cc4)n3)CC2)c1C	3%
Cc1cccc(N2CCN(Cc3coc(-c4ccc(Br)cc4)n3)CC2C)c1 (configuration not stated)	15%
CN(C)CCN(Cc1ccccc1)Cc1coc(-c2ccc(Br)cc2)n1	23%
N#CCCN(Cc1coc(-c2ccc(Cl)cc2Cl)n1)C1CCCCC1	3%
COc1ccc(Oc2nc(C)ccc2/C(=N/O)NCCN(C)C)cc1	0%
Cc1ccc(/C(=N/O)N2CCCC2C)c(Oc2cccc(C(C)C)c2)n1 (configuration not stated)	0%
CCCCN(CCC#N)Cc1coc(-c2ccccc2OCC)n1	-9%
Cc1ccc(/C(=N/O)NCC2CC2)c(Oc2ccc3oc4ccccc4c3c2)n1	5%

SMILES	% inhibition
C#CC1(NCc2coc(-c3cccc(F)c3)n2)CCCCC1	18%
N#CCCN(Cc1ccccc1)Cc1coc(-c2ccc(F)cc2)n1	-7%
Cc1ccc(-c2nc(CNc3cc[nH]n3)co2)cc1	10%
COC(=O)C1CCN(/C(=N\O)c2ccc(Oc3ccc(C)cc3C)nc2)CC1	11%
CC1CCC(N/C(=N\O)c2ccc(Oc3cccc4ccccc34)nc2)CC1 (configuration not stated)	19%
Cc1ccc(-c2nc(CNC3CCN(Cc4ccccc4)C3)co2)cc1 (configuration not stated)	17%
CCC(CC)N/C(=N\O)c1ccc(C)nc1Oc1ccc(F)cc1	24%
C[C@H]1C(NCc2coc(-c3ccc(O)cc3)n2)C[C@@H]2C[C@H]1C2(C)C (some centres not stated)	101%
Cc1ccc(/C(=N/O)NCCC2CCCN2C)c(Oc2ccc3oc4ccccc4c3c2)n1 (configuration not stated)	13%
Cc1ccc(/C(=N/O)NCc2ccccc2)c(OCc2ccccn2)n1	13%
FC(F)(F)CNCc1coc(-c2ccc(Cl)cc2Cl)n1	23%
COc1cc(-c2nc(CN(C)CCc3ccccn3)co2)cc(OC)c1OC	-7%
COc1cccc(Oc2ccc(/C(=N/O)N3CCN(c4ccccc4)CC3)cn2)c1	-6%
O/N=C(/c1ccc(Oc2cccc(F)c2)nc1)N1CCN(c2ccccc2)CC1	2%
CCc1ccc(Oc2ccc(/C(=N/O)Nc3ccccc3)cn2)cc1	17%
Cc1ccc(-c2nc(CN(C)c3cccc(C)c3)co2)cc1	21%
CCN(CC)Cc1coc(-c2cccc(OC)c2)n1	11%
CC(C)(C)COc1ncccc1/C(=N/O)NCC1CCCO1 (configuration not stated)	4%
O/N=C(\NCc1ccccc1F)c1ccnc(Oc2ccc(F)c(Cl)c2)c1	44%
